Test results published in PubChem BioAssay (EPA / NIEHS).
Records with an inconclusive call do not appear. Calls of active or inactive are those of the source. How the source made its calls, unless noted: active means hit-call score of the fitted dose curve at least 0.9, where 1 is the maximum; inconclusive means response in the unintended direction; inactive means score below 0.9.

How the values were obtained:
[1] = Tanguay_ZF_120hpf_SNOU_legacy: (Legacy) Oregon State University Tanguay Lab 120 Hour Post-fertilization zebrafish Assay for Snout Malformation (AID 2283637)
Outline: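 Tropical 5D wild-type zebrafish embryos, dechorionated with pronase at 4 hpf, were exposed singly from 6 hpf to 120 hpf statically at 28C in 0.64% DMSO. Snout malformation was scored present/absent by brightfield microscopy, fitted against DMSO.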

[2] = Tanguay_ZF_120hpf_JAW_legacy: (Legacy) Oregon State University Tanguay Lab 120 Hour Post-fertilization zebrafish Assay for Jaw Malformation (AID 2283638);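 on AC50: active means more embryos with jaw malformation than DMSO controls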
Outline: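 Wild-type 5D embryos, chorion removed at 4 hpf, dosed singly from 6 hpf; 28C static, sealed, foil-covered, to 120 hpf. Endpoint: jaw defect yes/no (brightfield); mortality excludes scoring.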

[3] = Tanguay_ZF_120hpf_OTIC_legacy: (Legacy) Oregon State University Tanguay Lab 120 Hour Post-fertilization zebrafish Assay for Otic Vesicle Malformation (AID 2283639)
Outline: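 Tropical 5D wild-type zebrafish embryos statically exposed in 0.64% DMSO at 28C until 120 hpf; 5uM trimethyltin chloride as positive control. Otic vesicle malformation scored present/absent by brightfield; dead embryos not scored; gain fitted versus DMSO.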

[4] = Tanguay_ZF_120hpf_PE_legacy: (Legacy) Oregon State University Tanguay Lab 120 Hour Post-fertilization zebrafish Assay for Pericardial Edema (AID 2283640);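 on AC50: potency for increased incidence of pericardial edema versus DMSO baseline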
Outline: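 Zebrafish larvae are exposed from early development to 120 hpf at 28C, with 0.64% DMSO final. Each surviving larva receives a yes/no pericardial edema call by brightfield imaging, analysed relative to the DMSO baseline.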

[5] = Tanguay_ZF_120hpf_BRAI_legacy: (Legacy) Oregon State University Tanguay Lab 120 Hour Post-fertilization zebrafish Assay for Brain Malformation (AID 2283641)
Outline: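 Static exposure of staged wild-type embryos until 120 hpf, kept at 28C with light excluded and final DMSO of 0.64% (vol/vol). Presence or absence of brain malformation was noted under brightfield; mortality precluded scoring.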

[6] = Tanguay_ZF_120hpf_SOMI_legacy: (Legacy) Oregon State University Tanguay Lab 120 Hour Post-fertilization zebrafish Assay for Somite Malformation (AID 2283647)
Outline: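 Somitogenesis defects are recorded as binary calls in whole larvae at 120 hpf after continuous static chemical exposure starting at 6 hpf in dechorionated 5D embryos. DMSO serves as negative control and baseline.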

[7] = Tanguay_ZF_120hpf_CFIN_legacy: (Legacy) Oregon State University Tanguay Lab 120 Hour Post-fertilization zebrafish Assay for Caudal Fin Malformation (AID 2283649)
Outline: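 Single dechorionated 5D wild-type embryos are dosed at 6 hpf (final DMSO 0.64%) and held statically at 28C. Caudal fin malformation is recorded as present or absent at 120 hpf under brightfield, excluding dead embryos.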

[8] = Tanguay_ZF_120hpf_PIG_legacy: (Legacy) Oregon State University Tanguay Lab 120 Hour Post-fertilization zebrafish Assay for Pigmentation Malformation (AID 2283650)
Outline: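 Tropical 5D wild-type zebrafish embryos, dechorionated with pronase at 4 hpf, were exposed singly from 6 hpf to 120 hpf statically at 28C in sealed, dark plates with 0.64% DMSO; pigmentation scored present/absent by brightfield microscopy, fitted against DMSO.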

[9] = Tanguay_ZF_120hpf_CIRC_legacy: (Legacy) Oregon State University Tanguay Lab 120 Hour Post-fertilization zebrafish Assay for Circulatory Malformation (AID 2283651)
Outline: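 Dechorionated wild-type 5D zebrafish embryos, one per well, statically exposed from 6 to 120 hpf at 28C with 0.64% DMSO; circulatory malformation scored present/absent by brightfield microscopy at 120 hpf, dead embryos excluded.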

[10] = Tanguay_ZF_120hpf_SWIM_legacy: (Legacy) Oregon State University Tanguay Lab 120 Hour Post-fertilization zebrafish Assay for Swim Bladder Malformation (AID 2283654);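 further: swim bladder malformation in each larva scored yes or no under brightfield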
Outline: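 Dechorionated Tropical 5D wild-type embryos, placed singly from 6 hpf, were statically exposed at 28C to 120 hpf with 0.64% DMSO final; swim bladder malformation was scored present/absent by brightfield microscopy, gain of signal relative to DMSO controls.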

[11] = Tanguay_ZF_120hpf_TRUN_legacy: (Legacy) Oregon State University Tanguay Lab 120 Hour Post-fertilization zebrafish Assay for Truncated Body (AID 2283655)
Outline: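 Single dechorionated zebrafish embryos received test chemical from 6 hpf in 0.64% DMSO, kept at 28C. At 120 hpf, brightfield inspection noted any truncated body.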

[12] = Tanguay_ZF_120hpf_NC_legacy: (Legacy) Oregon State University Tanguay Lab 120 Hour Post-fertilization zebrafish Assay for Notochord and Tail Malformation (AID 2283656)
Outline: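 Dechorionated Tropical 5D wild-type zebrafish embryos, one per well from 6 hpf, statically exposed to 120 hpf at 28C in 0.64% DMSO final. Notochord distortion scored present/absent by brightfield; dead embryos excluded.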

[13] = read-out: Broad substrate specificity ATP-binding cassette transporter ABCG2 (Homo sapiens) (UniProt Q9UNQ0); assay: CLD_ABCG2_6hr: CellzDirect (CLD) Gene Expression Assay for ABC Transporter (ABCG2) at 6 hours (AID 2283660)
Outline: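 Primary human hepatocytes dosed daily with chemicals at multiple concentrations (0.2% DMSO vehicle), harvested 6 h after dosing. ABCG2 mRNA induction read by quantitative nuclease protection assay (qNPA) chemiluminescence; gain of signal fitted against DMSO baseline.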

[14] = Tanguay_ZF_120hpf_PFIN_legacy: (Legacy) Oregon State University Tanguay Lab 120 Hour Post-fertilization zebrafish Assay for Pectoral Fin Malformation (AID 2283648);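 further: each larva judged yes or no for fin defect by brightfield with dead larvae skipped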
Outline: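 Tropical 5D wild-type embryos, dechorionated with pronase at 4 hpf, were placed singly in wells at 6 hpf and statically exposed until 120 hpf at 28C, sealed and dark, with 0.64% (vol/vol) final DMSO; pectoral fin malformation scored present/absent.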

[15] = read-out: ABC Transporter (ABCB1), ABCB1 (gene 5243); assay: CLD_ABCB1_6hr: CellzDirect (CLD) Gene Expression Assay for ABC Transporter (ABCB1) at 6 hours (AID 2283659);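 further: hits raise ABCB1 transcript above the DMSO vehicle baseline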
Outline: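 Primary human hepatocytes (two donor preparations) dosed daily for two days with chemicals at multiple concentrations, 0.2% DMSO vehicle; harvested 6 h post-dose. ABCB1 mRNA induction quantified by qNPA chemiluminescence; gain-of-signal fitted versus DMSO.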

[16] = read-out: solute carrier (SLC22A6), SLC22A6 (gene 9356); assay: LTEA_HepaRG_SLC22A6: Life Technologies and Expression Analysis (LTEA) Assay for solute carrier (SLC22A6) using HepaRG (AID 2283653; active means hit-call score of the fitted dose curve at least 0.9, where 1 is the maximum; inactive means score below 0.9); details: mRNA level, 48 h; actives raise or lower the signal
Outline: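 Gene-expression endpoint in HepaRG hepatic cells: duplicate 8-point concentration-response, highest 100 uM, 48 h treatment in serum-free medium with 0.5% DMSO. SLC22A6 expression measured by qRT-PCR, normalised to ACTB/GAPDH/POLR2A.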

[17] = read-out: solute carrier (SLC10A1), SLC10A1 (gene 6554); assay: LTEA_HepaRG_SLC10A1: Life Technologies and Expression Analysis (LTEA) Assay for solute carrier (SLC10A1) using HepaRG (AID 2283657; active means hit-call score of the fitted dose curve at least 0.9, where 1 is the maximum; inactive means score below 0.9); details: mRNA level, 48 h; actives raise or lower the signal
Outline: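 Differentiated HepaRG cells were plated 48 h, then exposed in serum-free induction medium for 48 h to 8 concentrations (top 100 uM, half-log steps, 0.5% DMSO). SLC10A1 mRNA was quantified by qRT-PCR normalized to ACTB, GAPDH, POLR2A; bidirectional fit versus DMSO.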

[18] = read-out: matrix metalloproteinase-1 (MMP1), MMP1 (gene 4312); assay: LTEA_HepaRG_MMP1: Life Technologies and Expression Analysis (LTEA) Assay for matrix metalloproteinase-1 (MMP1) using HepaRG (AID 2283658; active means hit-call score of the fitted dose curve at least 0.9, where 1 is the maximum; inactive means score below 0.9); details: mRNA level, 48 h; actives raise or lower the signal
Outline: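 In this screen, human liver HepaRG cultures receive each chemical in duplicate for 48 h (top 100 uM, 0.5% DMSO). MMP1 expression is then quantified by TaqMan qRT-PCR with ACTB/GAPDH/POLR2A normalization.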

[19] = read-out: kallikrein-3 (KLK3), KLK3 (gene 354); assay: LTEA_HepaRG_KLK3: Life Technologies and Expression Analysis (LTEA) Assay for kallikrein-3 (KLK3) using HepaRG (AID 2283652; active means hit-call score of the fitted dose curve at least 0.9, where 1 is the maximum; inactive means score below 0.9); details: mRNA level, 48 h; actives raise or lower the signal
Outline: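 Differentiated human HepaRG cells in serum-free induction medium exposed 48 h in duplicate, eight-point half-log series from 100 uM in 0.5% DMSO. KLK3 mRNA by qRT-PCR, normalised to ACTB, GAPDH, POLR2A; bidirectional fit versus DMSO.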

Measured: AC50

Chain of Broad substrate specificity ATP-binding cassette transporter ABCG2 (Homo sapiens) (Q9UNQ0 whole entry, looked up): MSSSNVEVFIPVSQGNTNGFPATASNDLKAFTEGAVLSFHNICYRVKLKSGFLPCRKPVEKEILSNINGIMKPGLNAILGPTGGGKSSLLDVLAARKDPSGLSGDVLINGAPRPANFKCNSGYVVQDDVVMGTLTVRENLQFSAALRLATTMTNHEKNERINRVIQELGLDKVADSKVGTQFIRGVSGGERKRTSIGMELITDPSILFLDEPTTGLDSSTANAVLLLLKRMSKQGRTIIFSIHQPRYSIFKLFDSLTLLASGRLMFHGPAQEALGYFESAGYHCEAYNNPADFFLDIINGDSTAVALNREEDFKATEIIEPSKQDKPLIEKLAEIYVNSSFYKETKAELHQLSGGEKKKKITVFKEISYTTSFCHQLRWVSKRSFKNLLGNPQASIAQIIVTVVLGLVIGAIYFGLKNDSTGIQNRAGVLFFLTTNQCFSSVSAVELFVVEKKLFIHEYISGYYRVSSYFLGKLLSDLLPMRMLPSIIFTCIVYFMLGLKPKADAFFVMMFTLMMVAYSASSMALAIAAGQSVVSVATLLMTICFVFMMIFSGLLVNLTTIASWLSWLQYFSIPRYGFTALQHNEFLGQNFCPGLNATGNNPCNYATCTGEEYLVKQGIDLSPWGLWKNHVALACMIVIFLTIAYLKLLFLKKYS

COP(=O)(OC)C(O)C(Cl)(Cl)Cl (stereo unspecified)
not listed: [14] | [15] | [16] | [17] | [18] | [19]
inactive: all other assays above

CCOP(=O)(SC(C)CC)N1CCSC1=O (stereo unspecified)
not listed: [6] | [16] | [17] | [18] | [19]
inactive: all other assays above

CCOP(=S)(OCC)Oc1ccc([N+](=O)[O-])cc1
not listed: [8] | [9] | [13] | [14] | [16] | [17] | [18] | [19]
inactive: all other assays above

S=C1NCCN1
not listed: [2] | [9] | [14] | [16] | [17] | [18] | [19]
inactive: all other assays above

CCc1cccc(CC)c1N(COC)C(=O)CCl
not listed: [7] | [14] | [15] | [19]
inactive: all other assays above

CCOP(=S)(OCC)Oc1ccc2c(C)c(Cl)c(=O)oc2c1
active: [17] 70.7 µM
not listed: [3]
inactive: all other assays above

CCCOc1nn(C(=O)NS(=O)(=O)c2ccccc2C(=O)OC)c(=O)n1C
inactive: [1] | [2] | [3] | [4] | [7] | [10] | [12] | [13]

O=C(O)c1cc(Oc2ccc(C(F)(F)F)cc2Cl)ccc1[N+](=O)[O-]
not listed: [6] | [14] | [16] | [17] | [18] | [19]
inactive: all other assays above

CC(C1CC1)C(O)(Cn1cncn1)c1ccc(Cl)cc1 (stereo unspecified)
active: [1] 9.24 µM | [2] 24.7 µM | [4] 15.1 µM | [5] 22.6 µM | [10] 32.6 µM
inactive: [7] | [8] | [9] | [11] | [12] | [15] | [13]
